# Experimental data: PubChem BioAssay
# Activity calls are given as the source filed them.
# Assays:
# Albumin (Bos taurus) = Albumin (Bos taurus) (UniProt P02769); assay: bovine serum albumin binders on microarray, profiling panel, artefact control for SMM control protein annotation, biochemical, small-molecule microarray, Alexa647 label, 635/667 nm fluorescence (AID 1118); details: BSA-A647 binding, fluorescence 635 nm, higher = more signal;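 note: score merges 667 nm emission intensity and signal-to-noise per printed compound spot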
# Albumin (Bos taurus), sequence (P02769 whole entry, looked up): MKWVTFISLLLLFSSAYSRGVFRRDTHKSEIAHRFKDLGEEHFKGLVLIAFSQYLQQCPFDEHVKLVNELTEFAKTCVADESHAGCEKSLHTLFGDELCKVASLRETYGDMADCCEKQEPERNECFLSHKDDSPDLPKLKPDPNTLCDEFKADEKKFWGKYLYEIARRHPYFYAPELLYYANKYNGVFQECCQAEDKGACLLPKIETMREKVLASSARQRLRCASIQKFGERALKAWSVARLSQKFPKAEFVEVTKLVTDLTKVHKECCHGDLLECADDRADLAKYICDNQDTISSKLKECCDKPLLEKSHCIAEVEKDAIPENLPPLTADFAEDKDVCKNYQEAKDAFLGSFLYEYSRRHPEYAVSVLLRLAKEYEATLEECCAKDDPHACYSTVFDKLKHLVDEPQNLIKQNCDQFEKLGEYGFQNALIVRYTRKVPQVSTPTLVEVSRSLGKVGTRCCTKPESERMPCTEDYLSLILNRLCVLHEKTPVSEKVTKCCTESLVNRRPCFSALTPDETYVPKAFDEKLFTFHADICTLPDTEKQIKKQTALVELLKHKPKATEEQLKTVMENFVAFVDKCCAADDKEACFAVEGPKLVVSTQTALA
# [1] = small-molecule microarray binders of probe aXIP, primary screen, biochemical, NeuroSMM set, 635/667 nm fluorescence (AID 1119); details: higher = more signal, called active from +8 up or from −8 down;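 note: probe is the protein aXip251-270 applied at 1 µg/mL to compound-printed slides; binding of probe to printed compounds measured as 667 nm fluorescence plus signal to noise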
# [2] = small-molecule binders of probe aNOTCH3, primary screen, biochemical, small-molecule microarray, 635/667 nm fluorescence (AID 1120); details: higher = more signal;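 note: probe is a biotin-tagged antibody raised against NOTCH3 rather than NOTCH3 protein; score merges spot fluorescence near 667 nm with spot signal to noise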
# [3] = small-molecule binders of probe aNOTCH2, primary screen, biochemical, small-molecule microarray, 635/667 nm fluorescence (AID 1121); details: higher = more signal;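 note: score merges feature fluorescence read at 667 nm with its signal to noise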
# [4] = biological target: Carbonic anhydrase 2 (Homo sapiens) (UniProt P00918); assay: CAII small-molecule binders, profiling panel, biochemical, small-molecule microarray, Alexa647-labelled CAII (AID 1122); details: CAII-A647 binding fluorescence, higher = more signal
# [5] = COS7 lysate on small-molecule microarray, probe aHis, 635 nm (AID 1123); details: COS7 cell lysate, fluorescence, higher = more signal;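 note: z-score combines 667nm fluorescence intensity with signal-to-noise per printed compound spot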
# [6] = compound binding in COS7 lysate, probe aLAP1, primary screen, cell lysate, small-molecule microarray (AID 1124); details: probe aLAP1, fluorescence, higher = more signal;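 note: lysate comes from COS7 cells expressing LAP1 and is applied at 0.3 µg/mL; score merges spot fluorescence near 667 nm with signal-to-noise over triplicate slides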
# Sam68 (KHDRBS1) = assay: Sam68 small-molecule binders, primary screen, biochemical, small-molecule microarray, 635 nm fluorescence (AID 1125); details: small-molecule microarray binding, higher = more signal;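 note: score merges 667 nm channel intensity with signal to noise over triplicate slides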
# [7] = system: Chordin-like protein 2 (CHRDL2); assay: CHRDL2 small-molecule binders, primary screen, biochemical, small-molecule microarray, 635 nm fluorescence (AID 1126); details: small-molecule microarray binding, fluorescence 635 nm; higher = more signal;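 note: printed compound slides probed with Chrdl2 protein at 4 µg/mL for 1 h at 4 C; score merges 667 nm emission intensity with signal to noise over three replicate slides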
# [8] = biological target: Concanavalin-A (Canavalia ensiformis) (UniProt P02866); assay: ConA small-molecule binders, primary screen, artefact control for SMM control protein annotation, biochemical, small-molecule microarray, Alexa647 label, 635 nm (AID 1127); details: ConA-A647 binding fluorescence, higher = more signal;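 note: z combines 667 nm emission intensity with signal-to-noise across three replicate slides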
# Concanavalin-A (Canavalia ensiformis), sequence (P02866 whole entry, looked up): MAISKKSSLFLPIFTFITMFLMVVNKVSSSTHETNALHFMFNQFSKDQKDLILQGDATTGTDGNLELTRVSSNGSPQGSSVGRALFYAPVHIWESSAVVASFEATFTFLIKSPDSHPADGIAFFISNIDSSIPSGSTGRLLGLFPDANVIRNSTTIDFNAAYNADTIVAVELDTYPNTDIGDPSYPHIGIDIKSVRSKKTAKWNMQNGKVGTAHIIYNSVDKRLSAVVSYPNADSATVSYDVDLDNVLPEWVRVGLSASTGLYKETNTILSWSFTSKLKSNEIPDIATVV
# [9] = anti-His antibody binders, primary screen, artefact control for SMM control protein annotation, biochemical, small-molecule microarray, 635 nm fluorescence (AID 1128); details: anti-His Alexa647 antibody binding, higher = more signal;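 note: score merges feature fluorescence with signal-to-noise for each printed compound spot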
# [10] = system: Human papillomavirus type 1a E7 protein (residues 1-88); assay: HPV1a E7 small-molecule binders, primary screen, biochemical, small-molecule microarray, residues 1-88, 635 nm (AID 1129); details: small-molecule microarray binding, fluorescence 635 nm; higher = more signal
# [11] = biological target: Focal adhesion kinase 1 (Homo sapiens) (UniProt Q05397); assay: small-molecule microarray binders of FAK, primary screen, biochemical, 635/667 nm fluorescence, BSA, DTT (AID 1130); details: PTK2 binding, 635 nm fluorescence, higher = more signal;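 note: composite of spot emission at 667 nm and signal to noise over triplicate slides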
# Focal adhesion kinase 1 (Homo sapiens), sequence (Q05397 whole entry, looked up): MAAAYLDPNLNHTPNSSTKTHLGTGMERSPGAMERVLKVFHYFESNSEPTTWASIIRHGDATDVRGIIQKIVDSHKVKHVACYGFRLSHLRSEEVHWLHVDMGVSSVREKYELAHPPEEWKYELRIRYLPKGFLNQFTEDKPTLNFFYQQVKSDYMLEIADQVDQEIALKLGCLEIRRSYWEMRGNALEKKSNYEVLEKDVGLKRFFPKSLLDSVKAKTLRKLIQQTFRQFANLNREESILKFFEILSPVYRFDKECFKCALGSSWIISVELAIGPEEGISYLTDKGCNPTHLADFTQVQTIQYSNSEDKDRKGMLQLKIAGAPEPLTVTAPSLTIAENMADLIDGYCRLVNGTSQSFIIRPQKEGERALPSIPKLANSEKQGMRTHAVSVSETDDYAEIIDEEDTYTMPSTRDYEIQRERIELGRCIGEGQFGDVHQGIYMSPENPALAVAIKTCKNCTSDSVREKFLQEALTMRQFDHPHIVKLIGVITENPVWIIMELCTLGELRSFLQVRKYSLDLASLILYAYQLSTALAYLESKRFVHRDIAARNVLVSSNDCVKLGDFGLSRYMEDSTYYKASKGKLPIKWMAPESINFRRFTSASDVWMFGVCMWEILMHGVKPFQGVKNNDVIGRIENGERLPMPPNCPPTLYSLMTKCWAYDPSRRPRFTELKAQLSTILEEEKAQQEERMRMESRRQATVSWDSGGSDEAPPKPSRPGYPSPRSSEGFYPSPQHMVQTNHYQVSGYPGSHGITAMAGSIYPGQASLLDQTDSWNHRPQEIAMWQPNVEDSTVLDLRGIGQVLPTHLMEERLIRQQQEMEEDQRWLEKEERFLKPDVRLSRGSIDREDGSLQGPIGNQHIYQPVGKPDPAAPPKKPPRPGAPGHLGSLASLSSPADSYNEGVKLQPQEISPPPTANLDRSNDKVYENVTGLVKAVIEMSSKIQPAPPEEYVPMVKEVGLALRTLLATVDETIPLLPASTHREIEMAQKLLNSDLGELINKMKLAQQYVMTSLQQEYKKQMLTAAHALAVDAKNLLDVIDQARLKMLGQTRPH
# [12] = system: Fibrinogen (Alexa647-labelled); assay: fibrinogen binders on compound microarrays, profiling panel, artefact control for SMM control-protein annotation, biochemical, small-molecule microarray, 635/667 nm fluorescence (AID 1131); details: fibrinogen-A647 binding fluorescence, higher = more signal;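 note: z-score merges 667 nm fluorescence with per-spot signal-to-noise over triplicate slides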
# [13] = biological target: Follistatin (Homo sapiens) (UniProt P19883); assay: follistatin binders on small-molecule microarrays, primary screen, biochemical, small-molecule microarray, 635/667 nm fluorescence (AID 1132); details: FST binding, 635 nm fluorescence, higher = more signal
# Follistatin (Homo sapiens), sequence (P19883 whole entry, looked up): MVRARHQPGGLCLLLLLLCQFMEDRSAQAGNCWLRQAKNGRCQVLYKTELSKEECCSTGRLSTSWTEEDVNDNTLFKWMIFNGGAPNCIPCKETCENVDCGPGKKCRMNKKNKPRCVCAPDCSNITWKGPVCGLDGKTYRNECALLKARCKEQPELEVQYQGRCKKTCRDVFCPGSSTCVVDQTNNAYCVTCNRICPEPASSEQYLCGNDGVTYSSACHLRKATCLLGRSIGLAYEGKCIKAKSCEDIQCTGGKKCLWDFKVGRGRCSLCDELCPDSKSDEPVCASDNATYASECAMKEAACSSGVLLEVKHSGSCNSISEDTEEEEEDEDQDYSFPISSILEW
# [14] = biological target: Fibroblast growth factor 2 (Homo sapiens) (UniProt P09038); assay: FGF2 binders on small-molecule microarrays, primary screen, biochemical, small-molecule microarray, 635/667 nm fluorescence (AID 1133); details: small-molecule microarray binding, FGF2, fluorescence 635/667; higher = more signal
# Fibroblast growth factor 2 (Homo sapiens), sequence (P09038 whole entry, looked up): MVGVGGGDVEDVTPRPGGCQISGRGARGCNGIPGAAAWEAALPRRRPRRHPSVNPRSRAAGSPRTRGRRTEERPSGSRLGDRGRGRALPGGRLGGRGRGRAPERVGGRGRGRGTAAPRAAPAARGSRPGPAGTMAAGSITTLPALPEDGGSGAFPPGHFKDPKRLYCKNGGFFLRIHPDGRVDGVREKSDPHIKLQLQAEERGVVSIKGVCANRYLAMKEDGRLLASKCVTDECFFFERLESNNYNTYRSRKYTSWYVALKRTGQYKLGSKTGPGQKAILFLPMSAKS
# [15] = mitochondrial membrane potential change in A549 cells, profiling panel, cell-based, JC-1 fluorescence, basal, 24 h, 100 nL (AID 1138); details: higher = more signal;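 note: A549 lung adenocarcinoma cells under basal conditions with no added stimulus; test concentration not given here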
# Lefty1 = Lefty1 binders on small-molecule microarrays, primary screen, biochemical, small-molecule microarray, 635/667 nm fluorescence (AID 1139); details: small-molecule microarray binding, fluorescence 635/667; higher = more signal
# [16] = system: wheat germ agglutinin (Triticum aestivum), Alexa647-labelled; assay: wheat germ agglutinin binders on compound microarrays, profiling panel, artefact control for SMM control-protein annotation, biochemical, small-molecule microarray, 635/667 nm fluorescence (AID 1140); details: WGA-A647 binding, 635 nm fluorescence, higher = more signal;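 note: score merges 667 nm feature emission with signal to noise over triplicate slides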
# [17] = biological target: Luciferin 4-monooxygenase (Photinus pyralis) (UniProt P08659); assay: firefly luciferase enzyme inhibitors, primary screen, biochemical, luminescence, purified enzyme, 2006 set (AID 1141); details: SteadyGlo luminescence, 30 min, higher = more signal, called active from +8 up or from −8 down;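 note: cell-free assay with purified firefly luciferase at 100 ng per well in PBS; test concentration not given here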
# Luciferin 4-monooxygenase (Photinus pyralis), sequence (P08659 whole entry, looked up): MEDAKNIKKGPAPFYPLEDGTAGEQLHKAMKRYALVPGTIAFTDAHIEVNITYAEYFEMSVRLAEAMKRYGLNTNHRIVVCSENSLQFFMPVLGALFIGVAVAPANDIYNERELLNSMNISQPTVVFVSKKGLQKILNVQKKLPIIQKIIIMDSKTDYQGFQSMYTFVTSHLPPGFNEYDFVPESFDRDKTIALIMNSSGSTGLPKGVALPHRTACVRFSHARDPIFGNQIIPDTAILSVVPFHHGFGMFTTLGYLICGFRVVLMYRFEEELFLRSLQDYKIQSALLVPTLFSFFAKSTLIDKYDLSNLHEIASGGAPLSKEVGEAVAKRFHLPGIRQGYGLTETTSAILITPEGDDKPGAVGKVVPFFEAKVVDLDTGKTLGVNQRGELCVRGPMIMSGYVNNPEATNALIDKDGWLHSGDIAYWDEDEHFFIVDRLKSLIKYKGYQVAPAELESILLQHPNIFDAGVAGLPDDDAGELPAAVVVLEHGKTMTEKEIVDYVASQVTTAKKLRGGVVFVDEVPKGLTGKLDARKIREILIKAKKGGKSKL
Structure (SMILES),composite z-score (Albumin (Bos taurus)),composite Z-score [1],composite z-score [2],composite z-score [3],composite z-score [4],composite z-score [5],composite z-score [6],composite z-score (Sam68 (KHDRBS1)),composite z-score [7],composite z-score [8],composite z-score [9],composite z-score [10],composite z-score [11],composite z-score [12],composite z-score [13],composite z-score [14],z-score [15],composite z-score (Lefty1),composite z-score [16],z-score [17]
CC(=O)NCCCC[C@@H]1NC(=O)[C@H]2C[C@@H](C(=O)NCCCCCN)[C@@H](c3cccc(OCCO)c3)N2C1=O,0.796,-0.306 (inactive),0.0493,-0.0878,0.715,0.898,0.2,0.993,0.218,1.2,2.38,0.759,1.38,0.829,0.763,0.275,0.0821,0.279,1.1,-0.0548 (inactive)
CCCCC(=C=CC[C@H](O)c1cccc(OCCO)c1)C[C@H](O)COCc1ccccc1,0.92,0.11 (inactive),-0.179,-0.107,0.697,0.972,-0.501,0.435,-0.592,0.0194,-0.178,0.101,0.105,-0.606,0.0306,-0.473,0.396,0.743,0.435,-0.352 (inactive)
O=C1NC(=O)C2C1C=CC(C(O)c1ccc3c(c1)OCO3)N2Nc1ccc(Cl)cc1Cl (stereo not given),0.817,0.549 (inactive),0.144,-0.063,0.566,3.03,1.19,0.355,0.26,0.148,1.24,0.453,0.822,0.0542,0.579,-0.0317,0.512,0.194,0.698,-0.109 (inactive)
C=C(COC)C(=O)CC[C@H](OC(=O)c1ccccc1-c1ccccc1C(=O)O)c1ccc(OCCO)cc1,0.369,0.161 (inactive),0.0628,-0.117,0.425,0.276,1.12,1.09,0.498,0.527,2.56,1.08,0.033,0.879,1.42,1.35,-0.66,1.59,0.564,-2.22 (inactive)
CCCC[C@@H](O)C1=C(COc2ccccc2)Cn2c(=O)n(-c3ccccc3)c(=O)n2[C@H]1CO,-0.0711,-0.116 (inactive),-0.187,-0.148,-0.0781,0.725,0.148,-0.247,0.0826,-0.494,-0.265,-0.476,-0.103,0.729,-0.28,-0.242,0.363,-0.193,0.31,-1.79 (inactive)
COCCCNC(=O)[C@]1(CCS(=O)(=O)c2ccccc2)N=C(c2ccc(OCCCO)cc2)O[C@@H]1c1ccccc1,0.88,-0.263 (inactive),0.558,0.284,0.751,2.99,1.75,1.3,0.0923,1.1,1.85,1.27,1.57,0.997,0.892,1.36,1.3,0.136,0.455,-1.45 (inactive)
C=CCNC(=O)[C@H]1[C@@H]2C(=O)O[C@@H](c3ccccc3)[C@@H](c3ccccc3)N2[C@@H](c2ccc(OCCO)cc2)[C@]12C(=O)N(C(=O)OCCOC)c1ccc(C#CC3=CCCCC3)cc12,0.401,0.495 (inactive),0.0813,-0.109,0.643,1.34,0.737,1.31,0.399,1.12,1.56,1.2,0.485,0.968,1.17,1.25,-0.615,0.949,1.17,-1.77 (inactive)
CCOC(=O)C[C@H]1[C@H](OC(=O)c2ccccc2-c2ccccc2)[C@@H](NC(=O)c2ccccc2)c2cc(OCCCO)ccc2N1C(=O)Cc1ccc(OC)cc1,-0.261,-0.0282 (inactive),-0.0055,0.669,-0.0956,0.428,0.368,-0.0802,0.0666,0.588,-0.277,-0.64,0.0427,0.66,-0.0263,-0.188,0.322,-0.018,0.564,0.897 (inactive)
OCCCC1=CC(c2cccs2)N(Cc2cccc(OC(F)(F)F)c2)CC1 (stereo not given),0.659,-0.0774 (inactive),-0.147,0.072,0.389,0.0426,0.144,-0.184,-0.258,-0.659,0.357,-0.138,0.316,-1.42,-0.17,-0.546,0.593,0.226,0.771,-0.605 (inactive)
O=C(O)[C@@]1(Cc2ccccc2)COC(c2ccc(OCCCO)cc2)=N1,-0.584,0.133 (inactive),-0.197,-0.135,0.844,0.502,-0.131,-0.21,-0.675,-0.115,-0.951,-0.915,-0.375,-2.33,0.24,-0.33,0.315,-1.18,-0.723,-3.65 (inactive)
COc1ccc([Si](C)(C)[C@@H]2[C@@H](CCO)O[C@]3(C(=O)N(Cc4ccc(N5C(=O)c6ccccc6Oc6ccccc65)cc4)c4ccccc43)[C@H]2C)cc1,0.0104,0.441 (inactive),-0.0984,-0.106,-0.104,0.232,-0.398,-0.345,-0.968,0.187,0.0758,-0.235,-0.394,-0.0953,-0.163,-1.1,-0.285,0.0179,0.104,0.173 (inactive)
CC1CC/C=C\[C@H]2OC34C=CCN(Cc5ccccc5)C(=O)[C@H]3N(CCO)C(=O)[C@@H]4C2C(=O)O1 (stereo not given in full),-0.897,0.461 (inactive),-0.0984,-0.154,0.873,0.368,1.29,0.386,-0.793,-0.315,0.364,0.324,-0.106,-0.785,-0.418,-0.43,-0.322,-0.592,-0.162,-0.573 (inactive)
CCOC(=O)C[C@H]1[C@H](OC(=O)c2cc3ccccc3oc2=O)[C@@H](NC(=O)c2ccc3ccccc3n2)c2cc(OCCCO)ccc2N1C(=O)c1ccc2ccccc2n1,-0.407,0.581 (inactive),0.255,-0.0294,0.312,0.32,0.129,0.539,0.572,0.862,0.81,0.784,0.114,0.541,0.99,0.818,1.1,1.44,0.131,-0.204 (inactive)
COCCOC(=O)N1C(=O)[C@@]2(c3cc(C#CCCO)ccc31)[C@H](C(=O)NC[C@H](O)c1ccccc1)[C@H]1C(=O)O[C@H](c3ccccc3)[C@H](c3ccccc3)N1[C@@H]2c1ccccc1OCCO,-0.919,0.427 (inactive),0.252,0.177,0.0771,1.33,1.32,1.3,0.969,1.09,-0.338,1.23,1.07,0.59,1.28,1.42,0.358,1.35,1.07,-1.02 (inactive)
COCCOC(=O)N1C(=O)[C@@]2(c3cc(C#CCC(C(=O)OC)C(=O)OC)ccc31)[C@H](c1ccc(OCCO)cc1)N1[C@H](c3ccccc3)[C@H](c3ccccc3)OC(=O)[C@H]1[C@@H]2C(N)=O,0.84,0.674 (inactive),-0.0077,0.0264,0.57,2.82,1.02,1.29,0.474,1.15,1.38,1.2,1.16,0.924,1.28,1.13,-0.921,0.484,0.386,-1.23 (inactive)
CCOC(=O)C[C@H]1[C@H](OC(=O)Cc2ccc3c(c2)OCO3)[C@@H](NC(=O)c2ccccc2)c2cc(OCCCO)ccc2N1C(=O)c1ccccc1,-0.359,0.713 (inactive),-0.0573,-0.121,0.0488,0.525,0.379,0.425,0.434,0.374,-0.226,0.669,-0.061,0.731,0.392,0.383,0.673,0.557,1.25,-0.207 (inactive)
COc1ccc(C#Cc2ccc3c(c2)[C@]2(C(=O)N3)[C@H](C(=O)O)[C@H]3C(=O)O[C@H](c4ccccc4)[C@H](c4ccccc4)N3[C@@H]2c2ccc(OCCO)cc2)cc1,0.92,0.655 (inactive),0.364,0.0572,0.421,1.84,0.714,1.29,0.245,1.13,2.61,1.19,0.681,0.836,0.714,0.56,-2.47,0.128,1.18,-5.18 (inactive)
COC(=O)C(CC#Cc1ccc2c(c1)[C@]1(C(=O)N2)[C@H](c2ccccc2OCCO)N2[C@H](c3ccccc3)[C@H](c3ccccc3)OC(=O)[C@H]2[C@@H]1C(=O)Nc1nc2ccccc2s1)C(=O)OC,0.67,-0.364 (inactive),0.106,-0.0928,0.226,1.9,0.379,1.31,0.19,1.15,0.35,1.21,0.607,0.97,1.11,0.622,-2.12,0.9,1.29,-1.21 (inactive)
Cc1ccc(N2C(=O)c3ccccc3[C@](C)(C(=O)NC(C)C)[C@@H]2c2ccc(CO)cc2)nc1,-0.546,-1.02 (inactive),-0.571,-0.183,0.706,1.64,-0.699,-1.55,-1.13,-1.73,-2.03,-1.29,-1.72,-2.28,-0.739,-0.276,0.0388,-2.28,0.654,-1.01 (inactive)
